# Reference: PubChem BioAssay (NCATS)
# Records with an inconclusive call do not appear. Where a call stands in place of a potency, no number is given. A number with no mark means an inactive call. Active and inactive are the calls of the source. Calls follow the shape of the dose curve; as a rule, active = well fitted curve in the direction sought with a large enough effect; inconclusive = small, poorly fitted or top-dose-only effect, or another doubt; inactive = no such curve, though single readings can be large; an effect the other way counts as inactive or inconclusive.
# How the values were obtained:
# [1] = test system: PC26; assay: qHTS profiling for inhibitors of Plasmodium falciparum proliferation (AID 504749); also: nearly all actives have a fitted effect of over 60% in size; details: P. falciparum in erythrocytes, SYBR Green DNA, 72 h; series mostly up to 12.8 µM
# Procedure, shortened: (§1)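 P. falciparum-infected erythrocytes (0.3% parasitemia, 2.5% hematocrit final) were exposed to compounds for 72 h at 37 C in 5% CO2, then lysed with SYBR Green buffer overnight at room temperature; parasite DNA fluorescence was normalized to artemisinin and DMSO controls.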
# [2] = test system: PC49; assay: as above; details: P. falciparum in erythrocytes, SYBR Green DNA, 72 h; series mostly up to 12.8 µM
# Procedure, shortened: as §1
# [3] = test system: SC27B; assay: as above; details: P. falciparum in erythrocytes, SYBR Green DNA, 72 h; series mostly up to 12.8 µM
# Procedure, shortened: as §1
# [4] = test system: TAB109; assay: as above; details: P. falciparum in erythrocytes, SYBR Green DNA, 72 h; series mostly up to 12.8 µM
# Procedure, shortened: as §1
# [5] = test system: TAB113; assay: as above; details: P. falciparum in erythrocytes, SYBR Green DNA, 72 h; series mostly up to 12.8 µM
# Procedure, shortened: as §1
# [6] = test system: TAB165; assay: as above; details: P. falciparum in erythrocytes, SYBR Green DNA, 72 h; series mostly up to 12.8 µM
# Procedure, shortened: as §1
# [7] = test system: W2; assay: as above; details: P. falciparum in erythrocytes, SYBR Green DNA, 72 h; series mostly up to 12.8 µM
# Procedure, shortened: as §1
# [8] = target: Rap guanine nucleotide exchange factor 3 (Homo sapiens) (UniProt O95398); assay: Confirmatory qHTS for agonist of cAMP-regulated guanine nucleotide exchange factor 3 (EPAC1) (AID 1645881);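 also: EPAC1 catalysed release of BODIPY-GDP from Rap1B seen as fluorescence loss; nearly all actives have a fitted effect of over 75% in size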
# Chain of Rap guanine nucleotide exchange factor 3 (Homo sapiens) (O95398 whole entry, looked up): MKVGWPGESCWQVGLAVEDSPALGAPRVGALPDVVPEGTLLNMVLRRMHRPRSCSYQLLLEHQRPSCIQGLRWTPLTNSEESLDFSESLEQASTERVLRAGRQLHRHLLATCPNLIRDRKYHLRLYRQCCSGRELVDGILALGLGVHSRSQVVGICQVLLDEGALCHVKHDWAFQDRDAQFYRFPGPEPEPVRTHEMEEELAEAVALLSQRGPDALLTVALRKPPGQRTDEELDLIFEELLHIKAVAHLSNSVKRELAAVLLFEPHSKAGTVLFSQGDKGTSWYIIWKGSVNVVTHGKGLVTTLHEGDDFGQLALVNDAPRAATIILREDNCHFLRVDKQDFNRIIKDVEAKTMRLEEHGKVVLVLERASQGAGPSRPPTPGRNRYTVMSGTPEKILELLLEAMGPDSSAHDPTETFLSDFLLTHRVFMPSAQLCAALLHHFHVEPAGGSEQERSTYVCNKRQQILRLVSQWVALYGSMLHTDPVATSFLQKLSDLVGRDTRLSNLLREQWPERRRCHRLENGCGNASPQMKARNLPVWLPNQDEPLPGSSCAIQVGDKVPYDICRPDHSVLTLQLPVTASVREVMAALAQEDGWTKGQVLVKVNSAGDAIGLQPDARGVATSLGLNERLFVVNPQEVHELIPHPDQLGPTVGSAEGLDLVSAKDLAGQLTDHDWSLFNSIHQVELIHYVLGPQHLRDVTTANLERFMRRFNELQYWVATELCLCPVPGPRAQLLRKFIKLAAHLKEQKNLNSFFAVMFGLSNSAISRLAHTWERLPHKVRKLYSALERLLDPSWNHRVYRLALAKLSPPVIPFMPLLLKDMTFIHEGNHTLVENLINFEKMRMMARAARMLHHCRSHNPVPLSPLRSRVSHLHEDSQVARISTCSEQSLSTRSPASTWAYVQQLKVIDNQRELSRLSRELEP
# [9] = target: Rap guanine nucleotide exchange factor 4 (Homo sapiens) (UniProt Q8WZA2); assay: Confirmatory qHTS for agonist of cAMP-regulated guanine nucleotide exchange factor 4 (EPAC2) (AID 1645884);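 also: nucleotide exchange releases bodipy-GDP from Rap1 and this lowers its fluorescence; nearly all actives have a fitted effect of over 65% in size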
# Chain of Rap guanine nucleotide exchange factor 4 (Homo sapiens) (Q8WZA2 whole entry, looked up): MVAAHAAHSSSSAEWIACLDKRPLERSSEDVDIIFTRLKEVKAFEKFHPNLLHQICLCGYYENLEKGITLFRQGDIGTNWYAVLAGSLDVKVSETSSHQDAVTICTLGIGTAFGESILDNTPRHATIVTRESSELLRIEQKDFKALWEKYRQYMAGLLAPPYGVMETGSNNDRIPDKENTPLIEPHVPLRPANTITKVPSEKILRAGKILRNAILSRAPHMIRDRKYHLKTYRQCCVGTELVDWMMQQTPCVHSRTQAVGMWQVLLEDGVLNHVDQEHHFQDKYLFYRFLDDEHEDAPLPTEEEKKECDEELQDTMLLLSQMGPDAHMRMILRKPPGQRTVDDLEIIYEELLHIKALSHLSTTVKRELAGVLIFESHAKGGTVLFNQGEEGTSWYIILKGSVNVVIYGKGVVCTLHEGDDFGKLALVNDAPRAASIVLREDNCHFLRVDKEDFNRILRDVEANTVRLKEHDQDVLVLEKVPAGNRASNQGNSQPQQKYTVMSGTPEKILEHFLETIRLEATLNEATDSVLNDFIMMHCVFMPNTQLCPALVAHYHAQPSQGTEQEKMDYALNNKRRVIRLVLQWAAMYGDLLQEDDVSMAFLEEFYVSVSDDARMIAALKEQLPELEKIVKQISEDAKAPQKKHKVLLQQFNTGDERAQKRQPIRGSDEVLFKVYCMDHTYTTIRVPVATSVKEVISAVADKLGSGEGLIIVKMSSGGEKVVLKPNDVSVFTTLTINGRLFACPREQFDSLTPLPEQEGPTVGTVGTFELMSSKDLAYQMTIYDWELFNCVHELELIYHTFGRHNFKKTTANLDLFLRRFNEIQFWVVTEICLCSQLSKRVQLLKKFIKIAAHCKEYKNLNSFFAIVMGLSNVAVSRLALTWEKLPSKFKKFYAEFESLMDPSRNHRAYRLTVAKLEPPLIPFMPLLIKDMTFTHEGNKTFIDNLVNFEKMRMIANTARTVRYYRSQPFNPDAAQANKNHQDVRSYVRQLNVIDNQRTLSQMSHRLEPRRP
# [10] = target: Rap guanine nucleotide exchange factor 4 (Homo sapiens) (UniProt Q8WZA2); assay: Confirmatory qHTS for antagonist of cAMP-regulated guanine nucleotide exchange factor 4 (EPAC2) (AID 1645885); also: nearly all actives have a fitted effect of over 25% in size; also: potency is read from the fitted curve at half-maximal effect
# [11] = target: Rap guanine nucleotide exchange factor 3 (Homo sapiens) (UniProt O95398); assay: Counterscreen qHTS for antagonist of cAMP-regulated guanine nucleotide exchange factor 3 (EPAC1) (AID 1645888);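 also: fluorescence loss as bound BODIPY-GDP is released from Rap1B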
# Procedure, shortened: (§2)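 Measured: fluorescence of BODIPY-GDP bound to Rap1B, which falls as exchange proceeds. Conditions include 50 uM competing GDP, 5 and 30 min reads, and a later cAMP challenge for antagonist detection.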
# [12] = target: Rap guanine nucleotide exchange factor 3 (Homo sapiens) (UniProt O95398); assay: Counterscreen qHTS for agonist of cAMP-regulated guanine nucleotide exchange factor 3 (EPAC1) (AID 1645889); also: nearly all actives have a fitted effect of over 40% in size
# Procedure, shortened: as §2
smiles,measurement,setting,value
Nc1nc(NC2CC2)c2ncn([C@H]3C=C[C@@H](CO)C3)c2n1,Potency,[1],inactive
same,Potency,[2],inactive
same,Potency,[3],inactive
same,Potency,[4],inactive
same,Potency,[5],inactive
same,Potency,[6],inactive
same,Potency,[7],inactive
CCCCn1c(N)c(N(CCOC)C(=O)c2ccc(C)c(S(=O)(=O)N3CCCCC3)c2)c(=O)[nH]c1=O,Potency,[8],inactive
same,Potency,[9],inactive
same,Potency,[10],inactive
same,Potency,[11],inactive
Cc1cc2ccccn2c1C(=O)c1ccc(C#N)cc1,Potency,[8],inactive
same,Potency,[9],inactive
same,Potency,[10],inactive
same,Potency,[11],inactive
same,Potency,[12],inactive
CCOC(=O)C1C(=O)C=C(c2ccccc2)CC1c1ccccc1 (stereo not given),Potency,[8],inactive
same,activation,[9],"12.3% [at 17.1 µM, percent relative to cAMP agonist control]"
same,Potency,[10],inactive
same,"activity change, negative = inhibition",[11],-11.6% [at 30.8 µM]
Cc1noc(NS(=O)(=O)c2ccc(NC(=O)CSc3nnc4c(n3)[nH]c3ccccc34)cc2)c1C,Potency,[8],inactive
same,Potency,[9],inactive
same,Potency,[10],inactive
same,Potency,[11],inactive
same,Potency,[12],inactive
Cc1ccc(NC(=O)c2cccc(NC(=O)/C=C/c3ccco3)c2)cc1C,Potency,[8],inactive
same,activation,[9],"6.06% [at 17.1 µM, percent relative to cAMP agonist control]"
same,Potency,[10],inactive
same,"activity change, negative = inhibition",[11],-4.44% [at 30.8 µM]
same,activation,[12],5.53% [at 30.8 µM]
Clc1ccc(CSc2nncn3c2cc2occc23)cc1,Potency,[8],inactive
same,Potency,[9],inactive
same,Potency,[10],inactive
same,Potency,[11],inactive
COc1cc(-c2c(CCO)sc3ccccc23)cc(OC)c1OC,Potency,[8],inactive
same,activation,[9],"1.4% [at 17.1 µM, percent relative to cAMP agonist control]"
same,Potency,[10],inactive
same,"activity change, negative = inhibition",[11],-51.2% [at 30.8 µM]
same,activation,[12],8.02% [at 30.8 µM]
CCCCN1C(=O)C(CC(=O)NC2CCCCC2)CC(C(=O)N2CCCCCC2)=C1C (stereo not given),Potency,[8],inactive
same,activation,[9],"8.48% [at 17.1 µM, percent relative to cAMP agonist control]"
same,Potency,[10],inactive
same,"activity change, negative = inhibition",[11],-2.29% [at 30.8 µM]
COc1ccccc1N1CC(C(=O)Nc2cc(C(F)(F)F)ccc2N2CCCC2)CC1=O (stereo not given),Potency,[8],inactive
same,activation,[9],"9.01% [at 17.1 µM, percent relative to cAMP agonist control]"
same,Potency,[10],inactive
same,"activity change, negative = inhibition",[11],-8.33% [at 30.8 µM]
same,activation,[12],9.96% [at 30.8 µM]
CN(Cc1cccc2ncccc12)C(=O)c1cnn(-c2nccc(-c3ccccc3F)n2)c1C1CC1,Potency,[8],inactive
same,Potency,[9],inactive
same,Potency,[10],15.6 µM (active)
CCOC(=O)C(Cc1ccc(NC(=O)/C(=C\c2ccccc2)NC(=O)c2ccccc2)cc1)N1C(=O)c2ccccc2C1=O (stereo not given),Potency,[8],inactive
same,Potency,[9],inactive
same,Potency,[10],inactive
same,Potency,[11],inactive
CCCN1C(=O)c2[nH]nc(-c3ccccc3)c2C1c1cccc(O)c1 (stereo not given),Potency,[8],inactive
same,Potency,[9],inactive
same,Potency,[10],inactive
same,Potency,[11],inactive
C/C(=C\C(=O)c1ccccc1)Nc1ccc(O)cc1,Potency,[8],inactive
same,activation,[9],"3.61% [at 17.1 µM, percent relative to cAMP agonist control]"
same,Potency,[10],inactive
same,"activity change, negative = inhibition",[11],-14.8% [at 30.8 µM]
same,activation,[12],29.9% [at 30.8 µM]
Cc1ccc2c(c1)CCCN2C(=O)c1cc(C)c(C)s1,Potency,[8],inactive
same,Potency,[9],inactive
same,outcome,[10],inactive [at 12.7 µM]
same,Potency,[11],inactive
CCn1c(CSc2nc3ccccc3s2)nnc1SCC(=O)c1ccc(O)c(O)c1,Potency,[8],inactive
same,Potency,[9],inactive
same,Potency,[10],inactive
same,Potency,[11],inactive
O=C(CC[C@H]1O[C@@H](n2ccc(=O)[nH]c2=O)[C@H](O)[C@@H]1O)NCc1cccc2ccccc12,Potency,[8],inactive
same,Potency,[9],inactive
same,Potency,[10],inactive
same,Potency,[11],inactive
same,Potency,[12],inactive
CCOc1ccc(NCc2nc3ccccc3n2CCOc2ccccc2)cc1,Potency,[8],inactive
same,activation,[9],"16.9% [at 17.1 µM, percent relative to cAMP agonist control]"
same,Potency,[10],inactive
same,"activity change, negative = inhibition",[11],4.92% [at 30.8 µM]
CCN(CC)C(=S)Oc1c(Cl)cccc1Cl,Potency,[8],inactive
same,activation,[9],"7.01% [at 17.1 µM, percent relative to cAMP agonist control]"
same,Potency,[10],inactive
same,"activity change, negative = inhibition",[11],-19.4% [at 30.8 µM]
